Results reported in PubChem BioAssay AID2551 (National Center for Advancing Translational Sciences (NCATS), 2010).
The whole screen tested about 310,000 compounds, of which about 17,000 (5.5%) were called active. About 11% were inconclusive and are not listed. The full list was thinned out, with actives kept by preference. Unmarked numbers belong to inactive results. Calls come from the whole dose curve; as a rule, active = well fitted inhibition curve with a large enough effect; inconclusive = small, poorly fitted or top-dose-only effect, or effect the other way; inactive = no such curve, though single readings can be large or run the other way.

biological target: Nuclear receptor ROR-gamma (Mus musculus) (UniProt P51450); assay: qHTS for inhibitors of ROR gamma transcriptional activity; settings: Drosophila S2 Gal4-RORgamma UAS-luciferase reporter, 20 h; series mostly up to 53.6 µM; activity change, negative = inhibition: at the top concentration; note: nearly all actives have a fitted effect of over 60% in size
Sequence (P51450 whole entry, looked up, the tested form may be a part): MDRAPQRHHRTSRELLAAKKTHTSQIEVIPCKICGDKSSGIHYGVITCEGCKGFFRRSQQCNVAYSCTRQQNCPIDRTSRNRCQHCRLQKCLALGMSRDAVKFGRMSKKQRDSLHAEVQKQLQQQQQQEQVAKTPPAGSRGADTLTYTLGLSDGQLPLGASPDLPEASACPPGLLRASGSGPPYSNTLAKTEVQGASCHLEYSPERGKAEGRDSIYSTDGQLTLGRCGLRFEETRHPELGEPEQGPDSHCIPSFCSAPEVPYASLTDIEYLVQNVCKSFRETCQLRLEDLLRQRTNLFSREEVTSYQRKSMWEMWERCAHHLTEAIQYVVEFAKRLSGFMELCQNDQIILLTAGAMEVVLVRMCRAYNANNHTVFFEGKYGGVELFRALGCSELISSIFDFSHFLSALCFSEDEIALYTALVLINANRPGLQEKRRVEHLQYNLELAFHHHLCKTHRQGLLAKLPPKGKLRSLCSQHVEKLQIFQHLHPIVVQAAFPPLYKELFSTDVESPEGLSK
Procedure, shortened: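 Stably transfected Drosophila Schneider cells are the test system, with ROR gamma fused to Gal4 and luciferase under UAS control; luminescence is read after 20 hr of 700 uM copper sulfate induction at ambient temperature.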
% is set by controls: 0 for no effect and ±100 for the full control effect; potency is the fitted concentration of half-maximal effect.

Structure (SMILES) | activity change, negative = inhibition | Potency
CC(NC(=O)c1ccco1)C(=O)Nc1nc(-c2ccccn2)cs1 (stereo not drawn) |  | 11.2 µM (active)
COc1ccc(C(CNC(=O)c2cc3c(s2)CCCC3)N2CCOCC2)cc1 (stereo not drawn) | -19.1% | 
CC(NC(=O)C(=O)NN=C1CCC(C(C)(C)C)CC1)c1ccccc1 (stereo not drawn) | -12.8% | 
COc1cc(C(C(=O)NC2CCCC2)N(Cc2ccccc2)C(=O)c2snc(C(N)=O)c2N)ccc1O (stereo not drawn) | -5.04% | 
CCNC(=O)CCc1nc(-c2ccc(C(C)(C)C)cc2)no1 |  | 0.0447 µM (active)
O=C(NC(=S)NC1CCS(=O)(=O)C1)c1cccc([N+](=O)[O-])c1 (stereo not drawn) | -27.1% | 
O=C(c1ccco1)N1CCN(Cc2cccc(C(F)(F)F)c2)CC1 | 36.5% | 
Cc1ccc(-n2c(SCC(=O)N3c4ccccc4Sc4ccccc43)nnc2-c2ccncc2)cc1 | 7.55% | 
COc1ccc(C(=O)NC(=S)NNC(=O)CCc2ccccc2)cc1 |  | 4.47 µM (active)
O=C(NCCc1ccc(Cl)cc1)C1CCCN1C(=O)NCc1ccccc1 (stereo not drawn) | 0.783% | 
COc1ccccc1NC(=O)C1=C(C)Nc2nc3ccccc3n2C1c1cccs1 (stereo not drawn) |  | 11.2 µM (active)
Brc1cc(/C=N/n2cnnc2)oc1Br | 37.3% | 
O=c1cc(-c2ccccc2)nc(N2CCCCC2)[nH]1 | -5.11% | 
COC(=O)c1ccccc1NC(=O)c1ccccc1NS(C)(=O)=O | -3.76% | 
COc1ccccc1N(C)C(=O)c1cc(S(=O)(=O)N2CCc3ccccc32)cn1C | 2.49% | 
COc1ccc(/C=N/Nc2nc3ccccc3c(=O)[nH]2)cc1 |  | 11.2 µM (active)
CCOC(=O)N1CCN(C(=O)C(=O)Nc2sc3c(c2C#N)CC(C)(C)OC3)CC1 | 9.29% | 
Cc1cccc(C(=O)OCC(=O)NCC(C)C)c1O | 39% | 
CC(C)C(NS(=O)(=O)c1cccs1)C(=O)Nc1nc(C(C)(C)C)cs1 (stereo not drawn) |  | 11.2 µM (active)
CCOC(=O)N1CCN(Cc2nc3cc(NC(=O)CC)ccc3n2CC)CC1 | -9.43% | 
COc1cccc(N(C(=O)CNC(=O)c2ccco2)C(C(=O)NC2CCCCC2)c2cccnc2)c1 (stereo not drawn) | 1.27% | 
COc1ccccc1CNS(=O)(=O)c1c(C)[nH]c(C)c1C(=O)N1CCCCC1 | -9.37% | 
Cn1c(=O)c2c(SCC(=O)NCC3CCCO3)nc(CC(C)(C)C)nc2n(C)c1=O (stereo not drawn) | 1.36% | 
Cc1nc2ccc(C(=O)N/N=C/c3ccc(O)cc3)cc2[nH]1 | 1.66% | 
CCCCCc1c(C)nc(N2CCN(Cc3ccc4c(c3)OCO4)CC2)[nH]c1=O | -4.87% | 
CCOc1ccc2nc(/N=C/c3nc(-c4ccccc4)oc3O)sc2c1 | -14.9% [at 10 µM] | 

Structure (SMILES) | activity change, negative = inhibition | Potency
Cc1ccc(-n2ncc3c2CC(C)(C)CC3NC(=O)CCc2cnn(C)c2)cc1 (stereo not drawn) | -2.94% | 
CCCCCc1ccc(-c2cn(Cc3ccc4ccccc4c3)nn2)cc1 | -1.78% | 
CCCn1c(=S)[nH]c2ccc(C(F)(F)F)cc21 | 15.4% | 
CCOc1ccccc1N1C(=O)CC(Sc2nccc(C)n2)C1=O (stereo not drawn) |  | 25.1 µM (active)
COc1ccccc1NC(=O)C1=C(C)NC(=O)NC1c1ccc(C)s1 (stereo not drawn) | 11.4% | 
O=C(Cc1cccs1)Nc1nnc(C2CC2)s1 | 17.9% | 
COC(=O)c1ccc(COc2ccc(C#N)cc2)o1 | -14.9% | 
COc1ccc(C(=O)C[n+]2ccc(C)cc2)cc1 | 0.679% | 
CCn1c(-c2ccncc2)n[nH]c1=S |  | 5.01 µM (active)
C=CCn1c(SCC(=O)NCCCO)nc2sc3c(c2c1=O)CCC3 | 12.8% | 
CN(c1ccccc1)S(=O)(=O)c1cc(C(=O)OCC(=O)N2CCN(C(=O)c3ccco3)CC2)ccc1Cl | 11.3% | 
CC(C)(O)C(=O)NN(C(=O)c1ccccc1)c1cccc(Br)c1 | 0.311% | 
Cc1ccc(NC(=O)C(CC(=O)O)C2CCCO2)c(C)c1 (stereo not drawn) | -16.9% | 
CCC1C/C(=C/c2cccs2)C(=O)/C(=C/c2cccs2)C1 (stereo not drawn) | -10.2% | 
COc1ccc(CCNC(=O)NS(=O)(=O)c2ccc(C)cc2)cc1OC | -25.4% | 
CC(=O)Nc1ccc(OCC(=O)NCc2ccc(C)cc2)cc1 | 12.2% | 
CN1CCN(c2ccccc2NC(=O)COc2ccc(C3CCCCC3)cc2)CC1 | -22.9% | 
COCCNC(=O)C1CCN(C(=O)C2CC(=O)N(c3ccc(C)cc3)C2)CC1 (stereo not drawn) | -3.92% | 
CCOc1ccc(N(CC(=O)NCCOc2ccccc2OC)S(=O)(=O)c2ccccc2)cc1 | -29.8% | 
Cc1ccccc1N1CCN(S(=O)(=O)c2ccc3ccccc3c2)CC1 | -16.6% | 
O=C(N/N=C/c1cccnc1)c1ccc(NC(=O)c2ccc(F)cc2)cc1 | -2.69% | 
Cc1nc([N+](=O)[O-])cn1CC(=O)Nc1ccc(Cl)cc1 | 1.88% | 
C/C(=N\NC(=O)Cc1ccc(Br)cc1)c1cccnc1 | 19.1% | 
O=C(CCl)NNc1cccc(Cl)n1 | 30% | 
C=CCn1c(SCC(=O)NC23CC4CC(CC(C4)C2)C3)nc(O)cc1=O | 34% | 
CC(=O)N(OCc1ccc(OC(C)C)c(Cl)c1)C(C)=O | 11% | 

Structure (SMILES) | activity change, negative = inhibition | Potency
Cc1ccc2[nH]c(=O)c(CN(C)S(=O)(=O)c3cccc4nonc34)cc2c1 | 7.54% | 
COc1ccc(NC(=O)CCC(=O)Nc2nnc(C3CCCCC3)s2)cc1 | -27.8% | 
COC(=O)Cn1cc(/C=C/[N+](=O)[O-])c2ccccc21 |  | 10 µM (active)
Cc1ccc(C(=O)NC(=S)Nc2ccc(N3CCOCC3)cc2)cc1 |  | 6.31 µM (active)
CCCN1CCN(C(=O)CCCNC(=O)c2ccc(Cl)cc2)CC1 | -13.7% | 
Oc1ccccc1C1=NN(c2ccccc2)C(c2ccccc2)C1 (stereo not drawn) | -8.49% | 
COc1ccc(C(=O)ON=C2c3ccccc3-c3ccccc32)cc1OC | -1.62% | 
CC(=O)c1ccc(OCC(O)CN2CCN(S(=O)(=O)c3cccc(Br)c3)CC2)cc1 (stereo not drawn) | 1.55% | 
CCSCc1nc(N)nc(NCCc2ccccc2)n1 | -4.9% | 
CN(CCOc1ccc(CC2SC(=O)NC2=O)cc1)c1ccccn1 (stereo not drawn) | 15.6% | 
CCN(CC(=O)Nc1ccc(Cl)c(S(=O)(=O)N(C)C)c1)Cc1nc2ccccc2c(=O)[nH]1 |  | 12.6 µM (active)
COc1ccc(N2C(=O)CNC2=S)cc1 | -0.234% | 
CCOc1ccc(NC(=S)N2CCC(N(C)CC3CCCO3)CC2)cc1 (stereo not drawn) | -15.5% | 
O=C1/C(=C\c2cccnc2)CN(Cc2ccccc2)C/C1=C\c1cccnc1 |  | 6.31 µM (active)
COCCn1c(-c2ccc(OC)c(OC)c2)nc2ccccc21 | -28.3% | 
Cc1ccc(CS(=O)(=O)c2ncc(Cl)c(C(=O)Nc3nnc(C)s3)n2)cc1 |  | 14.1 µM (active)
CC(NC(=O)C(=O)N/N=C/c1ccc(Cl)cc1)c1ccccc1 (stereo not drawn) | 19.8% | 
CC1COc2ccccc2N1C(=O)c1ccc(F)cc1 (stereo not drawn) | 24% | 
O=C(CC(=O)N/N=C\c1ccc(F)cc1)NCCc1ccccc1 | 24.3% | 
COCCN(CCOC)C(=S)Nc1ccccc1Cl | -20.1% | 
Cc1cccc(S(=O)(=O)N2CN(CC3CCCO3)c3nc4ccccc4nc32)c1 (stereo not drawn) | 0.765% | 
O=C(Cc1nc2ccccc2[nH]c1=O)c1ccc(Cl)cc1 | 32.2% | 
Clc1ccc(CN2CCCCCC2)cc1Cl | -12.3% | 
COc1ccc2ccccc2c1/C=N/NC(=O)c1cc(C)[nH]n1 | -11.2% | 
COC(=O)Cc1ccc(Oc2ncc(C(F)(F)F)cc2Cl)cc1 | -9.46% | 
Cc1ccc(C(=O)NCC(=O)OCc2nnc(-c3ccccc3)o2)cc1 |  | inactive

Structure (SMILES) | activity change, negative = inhibition | Potency
C/C(=N/NC(=O)c1ccncc1)c1ccc2c(c1)OCO2 | 32.9% | 
Cc1ccccc1N1CCN(CC(=O)NCc2ccc(Cl)cc2)CC1 | 27.3% | 
Cc1cccc(NC(=O)CCN2CC(C)CC(C)C2)c1 (stereo not drawn) | -3.81% | 
CCCCn1c(SCC(=O)N2CCOCC2)nc2c1c(=O)n(C)c(=O)n2C | 8.39% | 
Cc1cccc(NC(=S)N2CCC(O)CC2)c1C | -8.16% | 
COc1ccc(Sc2nc(-c3ccccc3)ncc2OC)cc1 | 3.03% | 
COc1ccc(NC(=O)C2C3CCC(O3)C2C(=O)O)cc1OC (stereo not drawn) | -29.4% | 
CCOC(=O)C1(CCOC)CCN(Cc2ccc(C(=O)OC)cc2)CC1 |  | 7.08 µM (active)
CCOC(=O)C1(CCOC)CCN(Cc2cc3ccccc3s2)CC1 | -12.6% | 
CCOCCOC(=O)C1=C(C)NC(=O)NC1c1ccc2c(c1)OCO2 (stereo not drawn) | 0.346% | 
Cc1cc(-c2nnc(SCC(=O)Nc3ccc(F)cc3)n2N)n[nH]1 | -19% | 
CCOc1ccccc1Nc1ccc2nonc2c1[N+](=O)[O-] | 7.05% | 
Cc1ccccc1NC(=S)NC(=O)Cc1ccc(Cl)cc1 |  | 7.94 µM (active)
CC(C)Cn1cnc2c1c(=O)n(CC(=O)NN)c(=O)n2Cc1ccccc1 | 19.2% | 
C=CCC1(C#N)C(=S)NC(C)=C(C(=O)OCC)C1c1ccccc1 (stereo not drawn) |  | 10 µM (active)
COc1ccc(CS(=O)/C(Cl)=C(/Cl)C(=O)Nc2ccc(OC)nc2)cc1 (stereo not drawn) |  | 1.12 µM (active)
O=c1c2ccccc2nc2n1C1(CCCCC1)Cc1ccccc1-2 | 13.3% | 
Cc1cc(N2CCN(C)CC2)nc2ccc(NC(=S)N3CCOCC3)cc12 | 20.9% | 
O=C(O)c1ccccc1CSc1nc2ccccc2s1 | -0.569% | 
O=C(NCCN1CCCC(O)C1)c1cc(COc2c(F)cccc2F)on1 (stereo not drawn) | 4.43% | 
COc1ccc(NC(=O)c2sc3nc(C)nc(N4CCN(c5ccccn5)CC4)c3c2C)c(OC)c1 | -30.6% | 
O=C(COC(=O)/C=C/c1cccs1)NC1CCCCC1 | 21.6% | 
O=C(COc1ccc(Cl)cc1)NCCS(=O)(=O)N1CCN(c2ccc(F)cc2)CC1 | 23.4% | 
CCC(CC)COC(=O)C1=C(C)NC(=O)NC1c1ccc([N+](=O)[O-])cc1 (stereo not drawn) | -0.183% [at 1.91 µM] | 
Cc1onc(-c2ccccc2)c1C(=O)NNC(=S)NC(=O)c1ccc(F)cc1 |  | 3.98 µM (active)
